# PubChem BioAssay AID652017 (The Scripps Research Institute Molecular Screening Center, 2013)
# About 3,800 (1%) of roughly 370,000 compounds were called active. Rule as the data show it: active = activation above about 7.8%; inactive = the rest. Shown is part of a subset that was picked to be rich in actives.
# Assay: SMARCA2 (BRM) function activators, primary screen, cell-based, luminescence, high throughput (AID 652017);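 also: 0% = vehicle wells and 100% = reference activator wells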
# Settings: MG213 cells, MMTV-luciferase reporter, dexamethasone, overnight; at 9.1 µM; hits give high values
row,Compound,activation
1,CCCCNC(=O)C[C@@H]1C(=O)N(CCc2ccc(Cl)cc2)C2=CCCC[C@]21C(=O)OCC,-0.47% (inactive)
2,COc1ccc(C(=O)Nc2sc(C)c(C)c2CN2CCOCC2)cc1,8.14% (active)
3,COc1ccccc1C(=O)NCCC(=O)NC1=NCCS1,-1.3% (inactive)
4,O=[N+]([O-])c1ccc2c(c1)Nc1nc3ccccc3nc1N2,15.2% (active)
5,CCC(=O)OCCCN1C(=O)CCC12CCC(c1ccccc1)CC2 (stereo not drawn),-3.5% (inactive)
6,O=C(NCc1ccccn1)c1cnc2sccn2c1=O,8.52% (active)
7,O=C(NCCc1ccco1)c1ccc(OCc2cn3ccccc3n2)cc1,6.76% (inactive)
8,COc1ccc(-c2cc(-c3ccc(N)cc3)nc(N)c2C#N)cc1OC,8.11% (active)
9,Nc1nc(SCCOc2ccccc2)n[nH]1,-0.38% (inactive)
10,Cn1c(Cc2cccs2)nnc1SCC(=O)Nc1ccccc1,4.18% (inactive)
11,COc1cc(CN2CCC(C(N)=O)CC2)ccc1OCc1ccccc1,10.4% (active)
12,C[C@H]1CCC/C=C/C(=O)c2c(O)cc(O)cc2CC(=O)O1,6.88% (inactive)
13,COCc1nc2ccccc2n1Cc1ccccc1Br,-3.44% (inactive)
14,Cc1cnc(C(=O)N2CCCC(C(=O)c3ccc(C(F)(F)F)cc3)C2)cn1 (stereo not drawn),1.89% (inactive)
15,CCOC(=O)CSc1nc(C)cc2c1C(=O)OC2,-2.43% (inactive)
16,C=C1C(=O)[C@]23C[C@H]1CCC2[C@@]1(C)C(C[C@@H]3O)[C@](C)(C(=O)O)CC[C@@H]1O (stereo partly drawn),28.1% (active)
17,Cc1cc(=O)[nH]c(SCC(=O)Nc2ccc(F)cc2F)n1,-4.89% (inactive)
18,Cc1[nH]n(C)c(=O)c1C(=O)c1c(-c2c(Cl)cccc2Cl)noc1C,-2.74% (inactive)
19,O=S1(=O)c2ccc(Br)cc2OC[C@H](Cc2ccccc2)N1Cc1cn(Cc2ccccc2)nn1,-4.73% (inactive)
20,Cc1ccc(Nc2cc(C)nc3c(C)ccc([N+](=O)[O-])c23)cc1,-1.39% (inactive)
21,COC(=O)c1ccc(/C=C2/C(=O)Oc3ccccc32)cc1,10.5% (active)
22,O=C(O)CN1c2cccc3cccc(c23)S1(=O)=O,-0.74% (inactive)

row,Compound,activation
1,CC1=NNC(=O)C1CC(=O)N/N=C/c1ccncc1 (stereo not drawn),-3.81% (inactive)
2,Cc1cc2oc3ccc(NCCC4CCCN4C)cc3c(=O)c2cc1C (stereo not drawn),8.67% (active)
3,O=S(=O)(c1ccccc1)N1CCC(c2nc3ccccc3o2)CC1,-4.23% (inactive)
4,COC(=O)c1ccc(/C=N/N2C(C)CCCC2C)cc1 (stereo not drawn),-1.42% (inactive)
5,CCOC(=O)Cc1cc(=O)[nH]c(/N=C(\N)Nc2ccc(OC)cc2)n1,-2.87% (inactive)
6,O=C(CSc1nc2ccccc2c(=O)n1-c1ccccc1F)N1CCOCC1,-2.52% (inactive)
7,COCCNC(=O)c1ccccc1-c1nc(-c2ccccc2Cl)no1,3.36% (inactive)
8,COC(=O)c1ccc(CSc2nnc(N)s2)o1,-1.46% (inactive)
9,O=C(CCCCO)c1ccc(O)c(Cl)c1,-1.51% (inactive)
10,CN(C)Cc1cn(-c2ccc(-c3noc4c3C(=O)N(CC(=O)N3CCOCC3)CC4)cc2)nn1,-2.05% (inactive)
11,COC(=O)[C@]12C[C@H](CC(=O)NCc3ccccc3)C(=O)N(Cc3ccccc3)C1=C[C@H](COCc1ccccc1)O[C@@H]2C,2.84% (inactive)
12,Cc1cc(C)n2nc(CNS(=O)(=O)c3c(F)c(F)c(F)c(F)c3F)nc2n1,9.77% (active)
13,O=C(N1CCOCC1)N1CC[C@H]2[C@H](CCCN2Cc2ccc(F)cc2)C1,-1.37% (inactive)
14,Cc1ccc(-c2nc3ccc(Cl)cn3c2Cc2ccccc2)cc1,10.1% (active)
15,CN(C(N)=NC(=O)/C=C/c1ccccc1)C(C#Cc1ccccc1)Cc1ccccc1 (stereo not drawn),-4.38% (inactive)
16,CCOC(=O)c1sc2nc(CSc3ccccc3)[nH]c(=O)c2c1C,9.98% (active)
17,Cc1ccc(Nc2nc(Cl)c(C=O)s2)cc1,8.44% (active)
18,COC(=O)c1cc(S(=O)(=O)N2CCN(C(=O)C3CCCO3)CC2)cn1C (stereo not drawn),-1.22% (inactive)
19,CCOC(=O)[C@]12CCCC=C1N(CCCOC)C(=O)[C@@H]2CC(=O)N1CCOCC1,-2.55% (inactive)
20,COc1ccc(-c2cc3ncccc3cn2)cc1,8.94% (active)
21,CCOC(=O)[C@]12CCCCC/C=C\1N(Cc1ccc(OC)cc1)C(=O)[C@H]2CC(=O)NCc1ccc(C)o1,-0.44% (inactive)
22,Cc1c[nH]c2cccc(-c3ccc(Cl)cc3)c12,-2.85% (inactive)

row,Compound,activation
1,CCCCCCN1CCS(=O)(=O)N(Cc2ccc(C(F)(F)F)cc2)C(C(=O)OC)C1 (stereo not drawn),-1.27% (inactive)
2,O=C(C(=O)N1CCc2ccccc2C1)c1c[nH]c2ccccc12,0.35% (inactive)
3,CCOc1ncccc1C(=O)OCC(=O)N1c2ccccc2CC1C (stereo not drawn),-1.56% (inactive)
4,CC1(C(=O)NCc2ccccc2)CSCC(=O)N1CCCN1CCOCC1 (stereo not drawn),-6.77% (inactive)
5,CC1CCCCN1C(=O)CCS(=O)(=O)Cc1ccccc1 (stereo not drawn),-2.25% (inactive)
6,CC(=O)Nc1cc(-c2ccc(N3CCN(C)CC3)cc2)cn2c(-c3ccc(F)cc3)cnc12,12.3% (active)
7,NC1=NN(c2cccc(C(=O)O)c2)C(=O)C1,-1.73% (inactive)
8,C=CCN(C)CC#Cc1ccccc1,0.78% (inactive)
9,O=C(NC1CCC1)c1ccc(C#CC2CC2)cn1,1.34% (inactive)
10,C=CCOC/C=C/C#CCN(CC=C)Cc1ccc(OC)cc1OC,7.87% (active)
11,O=C(Nc1cccc2c1CCCC2)c1ccc(F)cc1,-0.7% (inactive)
12,O=C(COC(=O)C1CC2C=CC1C2)Nc1ccccc1 (stereo not drawn),-3.49% (inactive)
13,C=CCc1ccc(OCCOc2cccc(/C=N/n3cnnc3)c2)c(OC)c1,2.79% (inactive)
14,CCCCOC(=O)Nc1nnc(CC(=O)NCc2ccccc2)s1,-0.38% (inactive)
15,Cc1ccc(NC(=O)Nc2cc(C)nn2-c2ccccc2)cc1,-3.87% (inactive)
16,COC(=O)c1cc2c(N)c(C(=O)c3ccc(Cl)cc3)sc2nc1C(OC)OC,-4.26% (inactive)
17,CC1CCN(CC(=O)c2c[nH]c3ccccc23)CC1,4.35% (inactive)
18,COc1ccc(S(=O)(=O)N(CC(=O)N/N=C/c2ccc(C(=O)O)cc2)Cc2ccccc2)cc1OC,0.18% (inactive)
19,CCCCCN1CCCCC(NC(=O)C(C)CCC)C1=O (stereo not drawn),-0.09% (inactive)
20,O=C(Nc1ccccc1C(F)(F)F)c1cc(-c2ccc(O)cc2)on1,1.17% (inactive)
21,CCCCNC(=O)C1CCC(CNS(=O)(=O)c2ccc(NC(C)=O)cc2)CC1 (stereo not drawn),12.9% (active)
22,COc1ccc(-n2c(SCC(=O)NC3CCCC3)nnc2-c2ccncc2)cc1,-4.56% (inactive)

row,Compound,activation
1,COc1ccc(-c2cc(-c3nnc(SCC(=O)Nc4cccc5ccccc45)n3N)[nH]n2)cc1,-3.63% (inactive)
2,Nn1c(SCC(=O)Nc2cccc3ccccc23)nnc1-c1cc(-c2ccc(F)cc2)n[nH]1,-3.63% (inactive)
3,CCC(C(=O)NC(C)(C)C)n1c(-c2ccccc2)nc2ccccc21 (stereo not drawn),-0.72% (inactive)
4,N#Cc1cccc(NC(=O)COC(=O)c2ccccc2C(=O)c2ccc(Cl)c([N+](=O)[O-])c2)c1,6.3% (inactive)
5,COCC(C)n1c(SCC(=O)NC2CCCCC2C)nc2ccccc2c1=O (stereo not drawn),-2.03% (inactive)
6,COC(=O)[C@]12C[C@H](CC(=O)N3CCN(C(=O)C4CC4)CC3)C(=O)N(CCC3=CCCCC3)C1=C[C@H](C(C)C)O[C@@H]2C1CC1,0.49% (inactive)
7,CCOC(=O)C1=C(c2ccccc2)NC(=O)NC1c1cc(OC)c(OC)cc1OC (stereo not drawn),-1.63% (inactive)
8,COc1ccccc1CNS(=O)(=O)c1c(C)[nH]c(C)c1C(=O)N1CCCCC1,3.15% (inactive)
9,COc1ccc(N2CCN(CCNS(=O)(=O)c3ccc([N+](=O)[O-])cc3)CC2)cc1,-3.04% (inactive)
10,O=S1(=O)C[C@@H](N2CCN(CCO)CC2)[C@H](COCc2ccccc2)N1,-4.94% (inactive)
11,O=C(CSc1nc2ccccc2n1Cc1ccccc1Cl)N/N=C\c1c[nH]c2ccccc12,-4.04% (inactive)
12,O=C(CSc1cccc[n+]1[O-])c1ccc(-c2ccccc2)cc1,1.84% (inactive)
13,Cc1ccc(NC(=O)C(=O)NCc2ccco2)c(C)c1,9.32% (active)
14,CCOC(=O)C(C)n1cnc2c(nnn2-c2ccc(F)cc2)c1=O (stereo not drawn),0.38% (inactive)
15,Cc1cc(OC(=O)c2ccccc2)c([N+](=O)[O-])c(=O)[nH]1,7.86% (active)
16,C[C@H](CO)N1C[C@H](C)[C@@H](CN(C)S(=O)(=O)c2ccc(F)cc2)Oc2ccc(NC(=O)CCC(F)(F)F)cc2C1=O,1.28% (inactive)
17,CN(C)C(=S)N=c1ssc(=S)n1Cc1ccco1,8.22% (active)
18,C=CCC(NCCCO)c1cccc(OC)c1OC (stereo not drawn),2.11% (inactive)
19,CCN(CC)CCNC(=O)Cn1cnc2sc(C)c(S(=O)(=O)N3CCOCC3)c2c1=O,-6.85% (inactive)
20,O=C(CSc1n[nH]c(-c2cccnc2)n1)Nc1ccnc2ccccc12,-1.59% (inactive)
21,Cc1ccsc1C(=O)NC1CCCCC1C (stereo not drawn),-1.24% (inactive)
22,COc1cccc(-c2cnc(OC(C)(C)C)nc2OC(C)(C)C)c1,-2.58% (inactive)
